PubChem BioAssay
For some of these results: Entries with a potency or affinity are not part of this list. Calls of active or inactive are those of the source.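 Rule for the calls, unless noted: active = membrane potential signal rise above negative control mean plus 3 SD in both duplicates, also active in the earlier TRPC4 screen; inactive = the rest.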

Legend:
[1] = system: TRPC4 beta (transient receptor potential cation channel C4), mouse; assay: activators of mouse TRPC4 channel, confirmation, cell-based, Fluo4 calcium, HEK293 TRPC4beta/mu-opioid, duplicates, 10 µM (AID 2426;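 active = fluorescence ratio normalized to control raised more than 50% in primary screen plus both repeat runs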); details: Fluo4 calcium fluorescence, at 10 µM; active compounds read high
[2] = system: transient receptor potential cation channel C4 beta (TRPC4), mouse; assay: activators of mouse TRPC4 channel, confirmation, cell-based, second round, Fluo4, HEK293 TRPC4beta/mu-opioid, 1 µM (AID 2461;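 active = primary screen active and over 50% activation in each of two duplicate runs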); details: Fluo4 calcium fluorescence, at 1 µM; active compounds read high
[3] = system: TRPC4 (transient receptor potential cation channel C4 beta), mouse; assay: positive allosteric modulators of mouse TRPC4, confirmation, cell-based, second round, Fluo-4, HEK293 TRPC4beta/mu-opioid, 1 µM (AID 2554;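 active = primary screen hit whose fluorescence ratio, in both repeats, exceeds the weak agonist control mean by 3 SD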); details: DAMGO EC20, Fluo-4 calcium flux, at 1 µM; active compounds read high
[4] = system: TRPC4 beta (transient receptor potential cation channel C4), mouse; assay: positive allosteric modulators of mouse TRPC4, confirmation, cell-based, Fluo-4, HEK293 TRPC4beta/mu-opioid (AID 2555;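 active = primary screen hit whose calcium fluorescence ratio, in both repeats, exceeds the weak agonist control mean by 3 SD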); details: DAMGO EC20, Fluo-4 calcium flux, at 10 µM; active compounds read high
[5] = molecular target: Short transient receptor potential channel 4 (Mus musculus) (UniProt Q9QUQ5); assay: inhibitors of mouse TRPC4 channel, confirmation, cell-based, Fluo4, HEK293 TRPC4beta/mu-opioid (AID 2636;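 active = calcium signal cut by more than 3 SD below the full-agonist control yet still positive, in both repeats and the earlier primary screen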); details: DAMGO, Fluo4 calcium flux, at 10 µM; active compounds read high
[6] = molecular target: Short transient receptor potential channel 4 (Mus musculus) (UniProt Q9QUQ5); assay: inhibitors of mouse TRPC4 channel, confirmation, cell-based, second round, Fluo4, HEK293 TRPC4beta/mu-opioid, 1 µM (AID 2637;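 active = calcium signal ratio cut to more than 3 SD under the fully stimulated control mean yet still positive, in both repeats and the primary screen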); details: Fluo4 calcium flux, DAMGO, at 1 µM; active compounds read high
[7] = molecular target: Short transient receptor potential channel 4 (Mus musculus) (UniProt Q9QUQ5); assay: mouse TRPC4 channel activators, dose response, cell-based, HEK293 TRPC4/mu-opioid, Fluo-4 calcium (AID 434937;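 active = primary screen activator hit with a dose response curve and TRPC4 channel activation at any tested dose; inactive = no activation, no dose response, or not a primary hit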)
[8] = molecular target: Short transient receptor potential channel 4 (Mus musculus) (UniProt Q9QUQ5); assay: TRPC4 positive allosteric modulators, dose response, cell-based, HEK293 TRPC4/mu-opioid, Fluo-4 calcium, EC20 DAMGO (AID 434941;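 active = earlier screen potentiator hit that boosts the TRPC4 ion channel at some dose, with a dose response; inactive = no potentiation, no dose response, or not a prior hit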;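 note: calcium entry triggered by an EC20 dose of DAMGO at the co-expressed mu-opioid receptor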)
[9] = molecular target: Short transient receptor potential channel 4 (Mus musculus) (UniProt Q9QUQ5); assay: mouse TRPC4 channel inhibitors, dose response, cell-based, HEK293 TRPC4/mu-opioid, Fluo-4 calcium (AID 434942;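 active = primary screen inhibitor hit that blocks the TRPC4 channel at some tested dose, yielding a dose curve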)
[10] = molecular target: Short transient receptor potential channel 6 (Mus musculus) (UniProt Q61143); assay: inhibition of mouse TRPC6 channel, confirmation, selectivity assay for TRPC4 inhibitor project, cell-based, HEK293, membrane potential dye, duplicate (AID 434948;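 active = active in primary screen and both duplicates, each dropping signal beyond three positive-control SD with fluorescence still positive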); details: HEK293 TRPC6, membrane potential dye fluorescence, at 10 µM, stimulated with maximal-effect acetylcholine; active compounds read high
[11] = molecular target: Short transient receptor potential channel 6 (Mus musculus) (UniProt Q61143); assay: activation of mouse TRPC6 channel, confirmation, selectivity assay for TRPC4 activator project, cell-based, HEK293, membrane potential dye, duplicate (AID 434950); details: HEK293 TRPC6, membrane potential fluorescence, at 10 µM; active compounds read high
[12] = molecular target: Short transient receptor potential channel 6 (Mus musculus) (UniProt Q61143); assay: TRPC6 potentiation by TRPC4 potentiator hits, confirmation, selectivity assay for TRPC4 potentiator project, HEK293 cells, membrane potential dye, duplicate (AID 434952;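 active = compound raising the membrane signal above positive-control mean plus 3 SD in both repeats, and a primary screen hit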); details: HEK293 TRPC6, membrane potential dye fluorescence, at 10 µM, maximal acetylcholine added after compound; active compounds read high
[13] = molecular target: Short transient receptor potential channel 4 (Mus musculus) (UniProt Q9QUQ5); assay: calcium flux activators in TRPC4/5HT1a cells, counter-screen for TRPC4 activator project, cell-based, second counter screen, HEK293 TRPC4/5HT1a, Fluo-4 (AID 434977;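 active = calcium signal rise above buffer-control mean plus 5 SD in both duplicates, and also a hit in the primary screen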); details: Fluo-4 calcium flux, at 10 µM; active compounds read high
[14] = calcium flux inhibitors in TRPC4/5HT1a cells, confirmation, counter-screen for TRPC4 inhibitor project, cell-based, second counter screen, HEK293 TRPC4/5HT1a, Fluo-4 (AID 434978;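 active = primary screen active whose calcium signal fell more than 3 SD beyond the full-serotonin control mean in both duplicate plates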;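 for outcome: serotonin given first at submaximal then at maximal dose after compound preincubation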); details: Fluo-4 calcium flux, at 10 µM, serotonin added to trigger calcium flux; active compounds read high
[15] = system: TRPC4 (mouse), co-expressed with 5HT1a in HEK293; assay: calcium flux potentiators in TRPC4/5HT1a cells, confirmation, counter-screen for TRPC4 potentiator project, cell-based, second counter screen, HEK293 TRPC4/5HT1a, Fluo-4 (AID 434979;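 active = signal rise over 3 SD above mean of control wells given weak agonist, in both repeats and first screen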); details: Fluo-4 calcium flux, at 10 µM, serotonin added at its EC20 dose; active compounds read high
[16] = calcium flux activation in mu-opioid HEK293 cells, confirmation, counter-screen for TRPC4 activator project, cell-based, HEK293 mu-opioid receptor line (AID 449723;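 active = hit in primary screen, with calcium signal over 5 SD above buffer well mean in both duplicates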;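 note: counter screen cells carry the mu-opioid receptor alone and lack TRPC4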); details: Fluo-4 calcium fluorescence, at 10 µM; active compounds read high
[17] = calcium flux enhancement in mu-opioid HEK293 cells, confirmation, counter-screen for TRPC4 allosteric potentiator project, cell-based, HEK293 mu-opioid receptor line (AID 449724;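 active = calcium signal rise more than 3 SD above the low-dose agonist control mean, in both duplicate plates and the primary screen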); details: Fluo-4 calcium flux, at 10 µM, compound added before EC20 DAMGO stimulus; active compounds read high

Chain of Short transient receptor potential channel 6 (Mus musculus) (Q61143 whole entry, looked up): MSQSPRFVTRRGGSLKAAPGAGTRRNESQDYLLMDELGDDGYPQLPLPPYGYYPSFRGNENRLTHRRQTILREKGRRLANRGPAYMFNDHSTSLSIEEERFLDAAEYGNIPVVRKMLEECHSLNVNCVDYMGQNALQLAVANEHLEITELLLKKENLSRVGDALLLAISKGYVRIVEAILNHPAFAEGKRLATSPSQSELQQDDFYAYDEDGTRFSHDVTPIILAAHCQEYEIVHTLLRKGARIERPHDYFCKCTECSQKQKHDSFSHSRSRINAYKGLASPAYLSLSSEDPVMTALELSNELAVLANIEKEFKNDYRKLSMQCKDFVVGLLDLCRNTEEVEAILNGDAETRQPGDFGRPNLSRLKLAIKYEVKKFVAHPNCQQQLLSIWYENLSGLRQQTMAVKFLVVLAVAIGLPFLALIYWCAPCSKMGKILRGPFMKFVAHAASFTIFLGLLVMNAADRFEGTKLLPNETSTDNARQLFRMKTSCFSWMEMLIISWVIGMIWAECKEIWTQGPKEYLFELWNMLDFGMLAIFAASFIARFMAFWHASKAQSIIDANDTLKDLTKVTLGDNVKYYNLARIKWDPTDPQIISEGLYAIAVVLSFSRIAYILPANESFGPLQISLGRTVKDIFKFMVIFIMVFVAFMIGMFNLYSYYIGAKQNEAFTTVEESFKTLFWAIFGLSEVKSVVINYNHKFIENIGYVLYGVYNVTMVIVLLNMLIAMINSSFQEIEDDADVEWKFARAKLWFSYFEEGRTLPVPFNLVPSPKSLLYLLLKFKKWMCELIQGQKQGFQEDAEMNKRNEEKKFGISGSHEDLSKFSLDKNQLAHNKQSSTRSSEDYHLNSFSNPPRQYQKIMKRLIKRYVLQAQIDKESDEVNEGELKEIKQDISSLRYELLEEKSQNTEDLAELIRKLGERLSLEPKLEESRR
Chain of Short transient receptor potential channel 4 (Mus musculus) (Q9QUQ5 whole entry, looked up): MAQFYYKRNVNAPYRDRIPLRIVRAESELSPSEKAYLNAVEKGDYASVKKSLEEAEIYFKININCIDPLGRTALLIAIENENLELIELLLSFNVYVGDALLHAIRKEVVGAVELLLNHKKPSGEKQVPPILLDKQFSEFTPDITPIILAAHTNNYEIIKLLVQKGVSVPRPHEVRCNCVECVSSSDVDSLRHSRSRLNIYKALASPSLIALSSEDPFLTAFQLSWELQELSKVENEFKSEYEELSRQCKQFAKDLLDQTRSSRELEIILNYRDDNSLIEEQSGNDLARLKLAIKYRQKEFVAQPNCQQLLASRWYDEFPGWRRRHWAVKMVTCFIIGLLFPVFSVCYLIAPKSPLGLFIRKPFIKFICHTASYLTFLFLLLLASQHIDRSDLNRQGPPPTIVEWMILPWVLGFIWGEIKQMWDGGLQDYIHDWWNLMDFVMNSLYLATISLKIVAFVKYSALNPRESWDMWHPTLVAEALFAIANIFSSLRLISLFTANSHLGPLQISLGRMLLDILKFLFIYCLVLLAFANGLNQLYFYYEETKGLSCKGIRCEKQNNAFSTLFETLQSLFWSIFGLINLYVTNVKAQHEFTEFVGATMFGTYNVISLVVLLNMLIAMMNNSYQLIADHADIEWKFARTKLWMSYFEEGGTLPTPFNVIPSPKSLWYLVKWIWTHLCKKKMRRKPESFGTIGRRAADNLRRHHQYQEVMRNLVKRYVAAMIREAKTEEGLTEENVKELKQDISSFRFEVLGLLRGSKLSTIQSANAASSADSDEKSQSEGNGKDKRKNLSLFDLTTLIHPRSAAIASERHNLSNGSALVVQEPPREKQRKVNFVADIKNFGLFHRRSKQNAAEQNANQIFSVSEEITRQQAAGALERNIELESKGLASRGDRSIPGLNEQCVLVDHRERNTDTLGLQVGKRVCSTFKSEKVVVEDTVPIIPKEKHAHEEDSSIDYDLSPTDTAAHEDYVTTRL

COc1cc(CN2CCC(CO)(CCOc3ccccc3)CC2)cc(OC)c1
active: inhibition [5] 87% | inhibition [14] 43.6%
inactive: outcome [1] | outcome [2] | outcome [3] | outcome [4] | outcome [6] | outcome [7] | outcome [8] | outcome [9] | outcome [10] | outcome [11] | outcome [12] | outcome [13] | outcome [15] | outcome [16] | outcome [17]

COc1cc(COCC(O)CN2CCN(CCN3C(=O)c4cccc5cccc(c45)C3=O)CC2)cc(OC)c1OC (stereo not drawn)
inactive: outcome [1] | outcome [2] | outcome [3] | outcome [4] | outcome [5] | outcome [6] | outcome [7] | outcome [8] | outcome [9] | outcome [10] | outcome [11] | outcome [12] | outcome [13] | outcome [14] | outcome [15] | outcome [16] | outcome [17]

CCOP(=O)(c1ccccc1)c1nc(-c2ccccc2Cl)oc1N1CCCCC1 (stereo not drawn)
active: potentiation [4] 23% | potentiation [15] 30.9%
inactive: outcome [1] | outcome [2] | outcome [3] | outcome [5] | outcome [6] | outcome [7] | outcome [8] | outcome [9] | outcome [10] | outcome [11] | outcome [12] | outcome [13] | outcome [14] | outcome [16] | outcome [17]

CCN1CCN(c2nc(N)c([N+](=O)[O-])c(Nc3ccc(C)c(C)c3)n2)CC1
inactive: outcome [1] | outcome [2] | outcome [3] | outcome [4] | outcome [5] | outcome [6] | outcome [7] | outcome [8] | outcome [9] | outcome [10] | outcome [11] | outcome [12] | outcome [13] | outcome [14] | outcome [16] | outcome [17]
active: potentiation [15] 10.5%

Cc1cc(Nc2ccccc2O)c2ccccc2n1
inactive: outcome [1] | outcome [2] | outcome [3] | outcome [4] | outcome [5] | outcome [6] | outcome [7] | outcome [8] | outcome [9] | outcome [10] | outcome [11] | outcome [12] | outcome [13] | outcome [14] | outcome [15] | outcome [16] | outcome [17]

COc1ccc2sc(N(CCCN(C)C)C(=O)c3ccc(S(=O)(=O)N4CCCc5ccccc54)cc3)nc2c1
inactive: outcome [1] | outcome [2] | outcome [3] | outcome [5] | outcome [6] | outcome [7] | outcome [8] | outcome [9] | outcome [10] | outcome [11] | outcome [12] | outcome [13] | outcome [14] | outcome [16] | outcome [17]
active: potentiation [4] 28% | potentiation [15] 80%

O=C(NC1CC1)c1ccc2c(c1)N(Cc1ccc(Cl)cc1)CCS2
inactive: outcome [1] | outcome [2] | outcome [3] | outcome [4] | outcome [5] | outcome [6] | outcome [7] | outcome [8] | outcome [9] | outcome [10] | outcome [11] | outcome [12] | outcome [13] | outcome [14] | outcome [15] | outcome [16] | outcome [17]

O=C(Nc1c(F)cc(F)cc1Br)c1cc(-c2ccc(O)cc2)on1
inactive: outcome [1] | outcome [2] | outcome [3] | outcome [4] | outcome [5] | outcome [6] | outcome [7] | outcome [8] | outcome [9] | outcome [10] | outcome [11] | outcome [12] | outcome [13] | outcome [14] | outcome [15] | outcome [16] | outcome [17]

COc1ccc(Br)cc1CN1CCC(N2CCCC2)CC1
active: potentiation [15] 13.5%
inactive: outcome [1] | outcome [2] | outcome [3] | outcome [4] | outcome [5] | outcome [6] | outcome [7] | outcome [8] | outcome [9] | outcome [10] | outcome [11] | outcome [12] | outcome [13] | outcome [14] | outcome [16] | outcome [17]

CCOC(=O)CC(NC(=O)c1cc2cc(Br)ccc2oc1=O)c1cccc([N+](=O)[O-])c1 (stereo not drawn)
active: potentiation [15] 15.9%
inactive: outcome [1] | outcome [2] | outcome [3] | outcome [4] | outcome [5] | outcome [6] | outcome [7] | outcome [8] | outcome [9] | outcome [10] | outcome [11] | outcome [12] | outcome [13] | outcome [14] | outcome [16] | outcome [17]

CCN1CCN(Cc2nc3c(c(=O)[nH]c(=O)n3C)n2Cc2ccccc2Cl)CC1
inactive: outcome [1] | outcome [2] | outcome [3] | outcome [5] | outcome [6] | outcome [7] | outcome [8] | outcome [9] | outcome [10] | outcome [11] | outcome [12] | outcome [13] | outcome [14] | outcome [16] | outcome [17]
active: potentiation [4] 12% | potentiation [15] 19%

CCN1CCCC(OC(=O)c2cc(-c3ccccc3Cl)nc3ccccc23)C1 (stereo not drawn)
active: potentiation [15] 9.46%
inactive: outcome [1] | outcome [2] | outcome [3] | outcome [4] | outcome [5] | outcome [6] | outcome [7] | outcome [8] | outcome [9] | outcome [10] | outcome [11] | outcome [12] | outcome [13] | outcome [14] | outcome [16] | outcome [17]

O=C(CN1CCCCC1)Nc1ccccc1Oc1ccccc1
inactive: outcome [1] | outcome [2] | outcome [3] | outcome [4] | outcome [6] | outcome [7] | outcome [8] | outcome [9] | outcome [11] | outcome [12] | outcome [13] | outcome [15] | outcome [16] | outcome [17]
active: inhibition [5] 92% | inhibition [10] 33.5% | inhibition [14] 31.5%

CCN1CCN(c2ccc(S(=O)(=O)N3CCCCC3)cc2NC(=O)COc2cc(C)ccc2Cl)CC1
inactive: outcome [1] | outcome [2] | outcome [3] | outcome [5] | outcome [6] | outcome [7] | outcome [8] | outcome [9] | outcome [10] | outcome [11] | outcome [12] | outcome [13] | outcome [14] | outcome [16] | outcome [17]
active: potentiation [4] 16% | potentiation [15] 17.8%
